Source: PubChem BioAssay (several laboratories)
TMEM16A inh: TMEM16A chloride channel inhibitors, primary screen, cell-based, HTS; HEK293 TMEM16A/YFP iodide influx fluorescence, ionomycin; 1.2% of 310,000 active; normalized B-score (activity score, 25-100; higher = stronger inhibition) at 10 µM; Anoctamin-1 (Mus musculus), Q8BHY3;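 active means ratio plate-corrected score three or more library SD toward inhibition, starting fluorescence score within five deviations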;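 further: score derived from kinetic fluorescence span divided by baseline fluorescence per well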
PKA-R1A act: activators of PKA-R1A holoenzyme, primary screen, biochemical, fluorescence polarization, Cy5-IP20, bovine R1A, mouse PKAc; cAMP-dependent protein kinase type I-alpha regulatory subunit (Bos taurus) + …; PKA-R1A dissociation; scaled: DMSO 0%, 113 µM cGMP 100%; activation, % at 11.4 µM; 0.083% of 340,000 active;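 active means percent activation above the mean of all tested compounds plus 3 SD, cut at about 19% in these data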;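 further: higher means more PKAc released from R1A so a rise in polarization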
CHT PAM: CHT positive allosteric modulators, primary screen, cell-based, membrane potential dye, choline EC20; High affinity choline transporter 1 (Homo sapiens), Q9GZV3; CHT-expressing cells; stronger effect = higher value; LV-AA mutant CHT in HEK293 cells; B-score at 10 µM; 0.49% of 310,000 active; AID 488977, 2010;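 active means initial fluorescence not abnormally high and integrated response B-score, plate-corrected, over 3 SD above library mean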
Target sequence (Q9GZV3 whole entry, looked up): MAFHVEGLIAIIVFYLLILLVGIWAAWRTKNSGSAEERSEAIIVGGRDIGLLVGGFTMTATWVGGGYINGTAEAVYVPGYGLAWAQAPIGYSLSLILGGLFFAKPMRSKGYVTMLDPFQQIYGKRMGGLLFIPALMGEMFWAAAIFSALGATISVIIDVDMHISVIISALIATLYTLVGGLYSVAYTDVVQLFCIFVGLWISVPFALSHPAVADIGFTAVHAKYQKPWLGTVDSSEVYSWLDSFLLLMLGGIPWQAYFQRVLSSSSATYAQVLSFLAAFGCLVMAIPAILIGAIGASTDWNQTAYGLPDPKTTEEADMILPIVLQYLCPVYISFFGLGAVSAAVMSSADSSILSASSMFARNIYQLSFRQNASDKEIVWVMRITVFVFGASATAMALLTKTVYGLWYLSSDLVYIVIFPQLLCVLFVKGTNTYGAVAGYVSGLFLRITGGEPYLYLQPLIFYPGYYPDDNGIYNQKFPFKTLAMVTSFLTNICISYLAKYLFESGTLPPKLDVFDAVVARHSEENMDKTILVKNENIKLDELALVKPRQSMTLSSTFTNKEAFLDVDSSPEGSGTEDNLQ
CHT inh: inhibitors of human choline transporter CHT; B-score at 10 µM; AID 488975, 2010; 0.86% of 310,000 active; CHT-expressing cells, membrane potential dye, choline response; stronger effect = lower value;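 active means B-score over 3 SD under the library average, and starting fluorescence ratio not unusually high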;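 further: choline stimulus applied at its EC90 after an EC20 pre-addition; B-score computed on integrated fluorescence ratio after choline addition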
PKA-R2B activ: activators of PKA-R2B holoenzyme, primary screen, biochemical, fluorescence polarization, Cy5-IP20, human; PKA-R2B holoenzyme dissociation; R2B truncated from residue 108, S112A mutant; 0% DMSO only, 100% 113 µM cGMP; 0.079% of 340,000 active; AID 504700, 2011; activation, % at 11.4 µM; cAMP-dependent protein kinase catalytic subunit beta (Homo sapiens) + cAMP-dependent …;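 active means activation above a cutoff set at the mean over all compounds plus 3 SD, cut at about 18% in these data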;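 further: higher means more holoenzyme dissociation and a rise in polarization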
TMEM16A act: TMEM16A chloride channel activators or potentiators, primary screen, cell-based, HTS; AID 623877, 2012; Anoctamin-1 (Mus musculus), Q8BHY3; B-score at 10 µM; HEK293 TMEM16A/YFP-H148Q/I152L, iodide quench fluorescence; stronger effect = lower value; 0.3% of 340,000 active;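 active means fluorescence-ratio B-score plate-corrected deviation score at least 3 library SD below zero, with starting fluorescence score within 5 deviations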;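 further: channel opened by trigger with iodide after compound preincubation; score built on the fluorescence ratio of max minus min over baseline; more negative score means more quench and so TMEM16A activation or potentiation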
TMEM16A reconf: TMEM16A chloride channel inhibitors, confirmation, cell-based, re-confirmation; inhibition, % at 10 µM; HEK293 TMEM16A/YFP-H148Q, iodide quench fluorescence; ionomycin added to raise cell calcium; shares compounds with TMEM16A inh; 39% of 2,300 active;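 active means mean duplicate percent inhibition, scaled so buffer wells are 0 and the reference blocker 100, over three buffer SD above buffer mean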
HEK293 Ca mobil: calcium mobilization in TMEM16A/YFP HEK293 cells, confirmation, counter-screen for TMEM16A inhibitor project; shares compounds with TMEM16A inh; Fluo4 calcium mobilization; calcium response (% of ionomycin), % at 10 µM; 2% of 2,300 active; AID 652231, 2013;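 active means duplicate-averaged calcium signal over 20% of the ionomycin maximum, relative to buffer baseline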;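 further: each well's signal is peak minus trough fluorescence divided by its pre-addition baseline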
YFP-HEK293 quench: iodide YFP quench changes in parental YFP-HEK293, counter-screen for TMEM16A inhibitor project, cell-based | 2,300 tested, under 10 active | YFP ratio F(max-min)/F0 at 10 µM | ionomycin | AID 652233, 2013 | shares compounds with TMEM16A inh;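 active means yellow fluorescent protein signal ratio exceeding the buffer control mean by over 5 SD of those controls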;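 further: ratio is mean of duplicate wells from kinetic YFP trace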
ClC-1 inh: ClC-1 chloride channel inhibition, selectivity assay for TMEM16A inhibitor project, cell-based, voltage-dependent ClC-1. ratio percent, % at 10 µM. shares compounds with TMEM16A inh. AID 652236, 2013. CHO ClC-1-YFP, iodide influx fluorescence quench; iodide control reads 0, buffer control 100. 2,300 tested, under 10 active;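 active means duplicate-mean ratio percent above the mean of iodide-only control wells, which defines zero, plus 5 of their SD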;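 further: higher percent means stronger block of ClC-1 iodide influx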
Large screens that a line does not name were inactive (follow-up assays come after a bar, where shown). Most compounds without a hit are left out; they make up all but 2.5% or so of the library.

COc1ccc(CCNS(=O)(=O)c2ccc(OC)cc2)cc1	TMEM16A inh 25 | TMEM16A reconf inactive | HEK293 Ca mobil inactive | YFP-HEK293 quench inactive | ClC-1 inh inactive
CC(C)N1CCc2c(sc(NC(=O)c3ccc(S(=O)(=O)N4CCOCC4)cc3)c2C#N)C1	none
CCOc1ccc(C(=O)N2CCC(C(=O)c3ccc4c(c3)OCCO4)CC2)cc1	TMEM16A inh 100 | TMEM16A reconf inactive | HEK293 Ca mobil inactive | YFP-HEK293 quench inactive | ClC-1 inh inactive
O=C(NCc1ccco1)/C(=C/c1ccccc1F)NC(=O)c1ccccc1	none
COc1cccc(N/C=C(\C#N)c2ccc(OCCCF)cc2)c1	TMEM16A inh 100 | TMEM16A reconf inactive | HEK293 Ca mobil inactive | YFP-HEK293 quench inactive | ClC-1 inh inactive
COc1ccc(NC(=O)Cn2nnc(-c3ccccc3NS(=O)(=O)c3ccccc3)n2)cc1	TMEM16A inh 100 | TMEM16A reconf 38% | HEK293 Ca mobil inactive | YFP-HEK293 quench inactive | ClC-1 inh inactive
C=CCn1c(=N)c(C#N)cc2c(=O)n3ccccc3nc21	none
CC(=O)c1cccc(NS(=O)(=O)c2ccc(N/C=C\C(=O)c3ccc(F)cc3)cc2)c1	TMEM16A inh 100 | TMEM16A reconf 32% | HEK293 Ca mobil inactive | YFP-HEK293 quench inactive | ClC-1 inh inactive
CC1=CC(C)(C)N(S(=O)(=O)c2ccc(C)cc2)c2ccc(C)cc21	TMEM16A inh 25 | TMEM16A reconf inactive | HEK293 Ca mobil inactive | YFP-HEK293 quench inactive | ClC-1 inh inactive
Cc1ccc(S(=O)(=O)Cn2nnnc2C(CC(C)C)N2CCN(C3CCCC3)CC2)cc1 (configuration not stated)	none
O=C(Nc1ccccc1N1CCOCC1)c1ccccc1NS(=O)(=O)c1ccc(F)c(F)c1	TMEM16A inh 100 | TMEM16A reconf 31.0% | HEK293 Ca mobil inactive | YFP-HEK293 quench inactive | ClC-1 inh inactive
CCOC(=O)C1CCN(S(=O)(=O)C(F)(F)c2nc3ccccc3s2)CC1	TMEM16A inh 100 | TMEM16A reconf 29.5% | HEK293 Ca mobil inactive | YFP-HEK293 quench inactive | ClC-1 inh inactive
O=C(CNC(=O)CNC(=O)c1ccc(Cl)cc1Cl)NCc1cccc(Cl)c1	none
COc1ccc(NC(=O)COc2cccc(-n3cnnn3)c2)cc1	none
CCCCN(C(=O)C1=CC=CN2CCS(=O)(=O)N=C12)c1ccccc1	none (no result: TMEM16A inh, CHT PAM, CHT inh)
Cc1sc2nc(C3CC3)nc(SCC(=O)N3CCc4ccccc4C3)c2c1C	none
COc1cccc(Oc2cn[nH]c2-c2ccc(OC)cc2O)c1	TMEM16A inh 25 | TMEM16A reconf 20% | HEK293 Ca mobil inactive | YFP-HEK293 quench inactive | ClC-1 inh inactive
CC1=CC(C)(C)N(S(=O)(=O)c2ccc(F)cc2)c2ccccc21	TMEM16A inh 25 | TMEM16A reconf inactive | HEK293 Ca mobil inactive | YFP-HEK293 quench inactive | ClC-1 inh inactive
CN(Cc1cccs1)C(=O)COc1cccc2c1OC(C)(C)C2	none (no result: TMEM16A inh, CHT PAM, CHT inh)
COc1cc(C(=O)OCC(=O)Nc2cccc(S(=O)(=O)N3CCCC3)c2)ccc1OCC(C)C	none
Cc1ccc(Cc2nnc(SCC(=O)Nc3ccccc3Cl)[nH]c2=O)cc1	none
Cn1nc(CC(=O)Nc2ccc3c(c2)OCCO3)c2ccccc2c1=O	TMEM16A inh 25 | TMEM16A reconf inactive | HEK293 Ca mobil inactive | YFP-HEK293 quench inactive | ClC-1 inh inactive
Cc1noc(C)c1COc1ccccc1C(=O)NC(C)c1ccc(F)cc1 (configuration not stated)	none (no result: TMEM16A inh, CHT PAM, CHT inh)
COc1ccc(CCNC(=O)CCS(=O)(=O)c2ccc3c(c2)NC(=O)CO3)cc1OC	none
CCOC(=O)c1cc2ccccc2n1CCN(CC)CC	TMEM16A inh 25 | TMEM16A reconf inactive | HEK293 Ca mobil inactive | YFP-HEK293 quench inactive | ClC-1 inh inactive
Cn1nc(CC(=O)Nc2ccc(N3CCN(C(=O)OC(C)(C)C)CC3)cc2)c2ccccc2c1=O	TMEM16A inh 25 | TMEM16A reconf inactive | HEK293 Ca mobil inactive | YFP-HEK293 quench inactive | ClC-1 inh inactive
Cc1cccc(OCCCSc2nc3ccc(C)cc3[nH]2)c1	TMEM16A inh 100 | TMEM16A reconf 33.0% | HEK293 Ca mobil inactive | YFP-HEK293 quench inactive | ClC-1 inh inactive
Cc1oc2cc3oc(=O)c(CCC(=O)NC4CC4)c(C)c3cc2c1C	TMEM16A inh 25 | TMEM16A reconf inactive | HEK293 Ca mobil inactive | YFP-HEK293 quench inactive | ClC-1 inh inactive
CC(C)(C)c1csc(SCC(=O)Nc2ccc(Cl)cn2)n1	TMEM16A inh 100 | TMEM16A reconf inactive | HEK293 Ca mobil inactive | YFP-HEK293 quench inactive | ClC-1 inh inactive
O=C(NNS(=O)(=O)c1ccc(F)cc1)c1cc2ccccc2cc1O	TMEM16A inh 100 | TMEM16A reconf 23.5% | HEK293 Ca mobil inactive | YFP-HEK293 quench inactive | ClC-1 inh inactive
CC(=O)N=c1c(C#N)cc2c(=O)n3ccccc3nc2n1CCCOC(C)C	none (no result: PKA-R1A act, PKA-R2B activ)
CCOc1cc(CNc2ccccc2)cc(Br)c1OCC(=O)NC(C)(C)C	TMEM16A inh 25 | TMEM16A reconf inactive | HEK293 Ca mobil inactive | YFP-HEK293 quench inactive | ClC-1 inh inactive
Cn1nc(CC(=O)N2CCN(c3ccccc3)CC2)c2ccccc2c1=O	none
